Data: ChEMBL document CHEMBL1157539, “Thousands of chemical starting points for antimalarial lead identification” (Nature, 2010)

Key:
Format in all cases: functional
[1] = test system: Plasmodium falciparum; experiment: GSK_TCMDC: Inhibition of Plasmodium falciparum 3D7 in whole red blood cells, using parasite LDH activity as an index of growth. Test compounds present at 2uM
[2] = test system: Plasmodium falciparum; experiment: GSK_TCMDC: Inhibition of Plasmodium falciparum Dd2 in whole red blood cells, using parasite LDH activity as an index of growth. Test compounds present at 2uM
[3] = test system: HepG2; experiment: GSK_TCMDC: Percent inhibition of human HepG2 cell line. Test compounds present at 10uM.

SMILES	Inhibition [1] [%]	Inhibition [2] [%]	Inhibition [3] [%]
CC(C)CN1CCC(COc2ccc3ncn(-c4cc(O[C@H](C)c5ccccc5C(F)(F)F)c(C(N)=O)s4)c3c2)CC1	97	86	46
COc1ccc2nccc([C@@H](O)CN3CCC(NC(=O)C(c4ccsc4)N4CCN(c5ccccc5OC)CC4)CC3)c2c1 (stereo partly drawn)	95	50	11
COc1ccc(C23Oc4cc(OC)cc(OC)c4C2(O)C2(CC3c3ccccc3)SCCCS2)cc1 (stereo not drawn)	96	97	39
COc1ccc(-c2nc(NC(=O)CSc3ccc([N+](=O)[O-])cc3)sc2C)cc1	100	100	0
Cc1cccc2nc(-c3ccc(-c4cccc(NC(=O)Nc5ccc(Cl)cc5)c4)s3)[nH]c12	100	52	25
Cc1sc(CNCCCNc2cc(=O)c3ccccc3[nH]2)c(C(F)(F)F)c1C.Cl	99	70	0
Cc1ccc(S(=O)(=O)N2CCN(C(=O)c3cc(-c4cccs4)n[nH]3)CC2)c(C)c1	85	81	0
Nc1cc(-c2ccc3c(N)nccc3c2)ccc1Cl	91	4	1
Cc1ccc(C)c(S(=O)(=O)Nc2ccc(Br)cc2C(=O)Nc2cccc(C(F)(F)F)c2)c1	81	98	56
CCOc1ccc2[nH]c(C)cc(=NN=Cc3cccnc3)c2c1	100	100	18
Cl.O=[N+]([O-])c1ccc(-c2nc3cc(C4=NC5CCCCC5N4)ccc3[nH]2)cc1 (stereo not drawn)	100	30	0
